Results from PubChem BioAssay (NCI).
This is part of a sample that, as a whole, favours compounds with a hit. Of some 83,000 tested, about 20% had one in any assay.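 Step 1: grow cells in 96-well plates. Step 2: add test compound at a single concentration. Step 3: incubate 48 h. Step 4: record percent growth.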 The source made the active and inactive calls. The calls were made as follows: active = growth percent below 10; inactive = the rest.

What was measured:
Experiment in all cases: NCI-60 one-dose screen, 48 h (100 = growth as untreated, 0 = no growth, -100 = all killed)
Conditions in all cases: 10 µM unless noted
NCI-H23 lung = test system: NCI-H23 lung
NCI-H226 lung = test system: NCI-H226 lung
NCI-H322M lung = test system: NCI-H322M lung
HOP-62 NSCLC = test system: HOP-62 NSCLC
NCI-H460 lung = test system: NCI-H460 lung
HOP-92 NSCLC = test system: HOP-92 NSCLC
NCI-H522 lung = test system: NCI-H522 lung
A549/ATCC NSCLC = test system: A549/ATCC NSCLC
786-0 renal = test system: 786-0 renal
COLO 205 colon = test system: COLO 205 colon

Measured: growth

COc1cc2c(cc1OCCCCN1CCN(CC(=O)Nc3ccc(Cl)cc3C(=O)c3ccccc3Cl)CC1)N=CC1CCCN1C2=O (stereo not given)
active: NCI-H23 lung -14% | NCI-H226 lung -88.1% | NCI-H322M lung -64% | HOP-62 NSCLC -88.8% | NCI-H460 lung -56.2% | HOP-92 NSCLC -85.6% | NCI-H522 lung -83.4% | A549/ATCC NSCLC -69.5% | 786-0 renal -94.2% | COLO 205 colon -61.4%

O=C(Nc1cn[nH]c1-c1nc2ccc(CN3CCOCC3)cc2[nH]1)NC1CC1
active: NCI-H226 lung 6.37% | HOP-62 NSCLC -9.72% | HOP-92 NSCLC -2.75% | COLO 205 colon -39%
inactive: NCI-H23 lung 23.5% | NCI-H322M lung 37.6% | NCI-H460 lung 34.4% | NCI-H522 lung 11.5% | A549/ATCC NSCLC 48.6% | 786-0 renal 13.6%

CNC(=O)c1ccc(Nc2ncc(C(F)(F)F)c(NCc3nccnc3N(C)S(C)(=O)=O)n2)cc1
active: NCI-H23 lung -16.8% | NCI-H226 lung 2.77% | NCI-H322M lung 1.99% | HOP-62 NSCLC -23.5% | NCI-H460 lung 0.647% | HOP-92 NSCLC -13.6% | NCI-H522 lung -25.2% | A549/ATCC NSCLC -14.4% | 786-0 renal 8.71% | COLO 205 colon -66.2%

CCc1cnn2c(NCc3ccc[n+]([O-])c3)cc(N3CCCC[C@H]3CCO)nc12
active: NCI-H23 lung -23.3% | NCI-H226 lung -6.42% | NCI-H322M lung -0.876% | HOP-62 NSCLC -33.2% | NCI-H460 lung 1.82% | HOP-92 NSCLC -20.2% | NCI-H522 lung -42.2% | A549/ATCC NSCLC -13.4% | 786-0 renal 7.96% | COLO 205 colon -62.5%

CCOC(=O)C1=C(C)N=C2Sc3cccc(OC)c3N2[C@H]1c1ccccn1
inactive: NCI-H23 lung 86.9% | NCI-H226 lung 84.9% | NCI-H322M lung 96.4% | HOP-62 NSCLC 80.6% | NCI-H460 lung 105% | HOP-92 NSCLC 93.3% | NCI-H522 lung 81.2% | A549/ATCC NSCLC 94% | 786-0 renal 113% | COLO 205 colon 103%

CN(C[C@@H]1COCCO1)S(=O)(=O)Nc1ccc2ccc3ncc(-c4cnn(C)c4)cc3c(=O)c2c1
inactive: NCI-H23 lung 30.6% | NCI-H226 lung 40.9% | NCI-H322M lung 26.3% | HOP-62 NSCLC 36.4% | NCI-H460 lung 35% | HOP-92 NSCLC 16.9% | NCI-H522 lung 11.2% | A549/ATCC NSCLC 48.1% | 786-0 renal 41.3% | COLO 205 colon 49.3%

COc1ccc(C(=O)N2c3ccccc3Sc3ccccc32)c(F)c1
inactive: NCI-H23 lung 32.4% | NCI-H226 lung 46.1% | NCI-H322M lung 44.2% | HOP-62 NSCLC 37.1% | NCI-H460 lung 12% | HOP-92 NSCLC 42.3% | A549/ATCC NSCLC 27.2% | 786-0 renal 23.1%
active: NCI-H522 lung 0.479% | COLO 205 colon 8.26%

O=c1sn(-c2cccc3ccccc23)c(=O)n1Cc1ccccc1
inactive: NCI-H23 lung 100% | NCI-H226 lung 96.8% | NCI-H322M lung 102% | HOP-62 NSCLC 76.6% | NCI-H460 lung 101% | HOP-92 NSCLC 89.3% | NCI-H522 lung 74.4% | A549/ATCC NSCLC 70.7% | 786-0 renal 107% | COLO 205 colon 89.8%

CCN(CCO)CCCOc1ccc2c(Nc3cc(CC(=O)Nc4cccc(F)c4)[nH]n3)ncnc2c1
inactive: NCI-H23 lung 29.2% | NCI-H226 lung 63.9% | NCI-H322M lung 14.4% | HOP-62 NSCLC 35.7% | NCI-H460 lung 22.6% | HOP-92 NSCLC 23.2% | NCI-H522 lung 22.9% | A549/ATCC NSCLC 23.9% | 786-0 renal 66.1%
active: COLO 205 colon -35.6%

CO[C@H](C(=O)N[C@@H](CCCCNC(=O)OCc1ccccc1)C(=O)OC(C)(C)C)[C@@H]1Cc2cc3cc(OC4CC(OC5CC(O)C(O)C(C)O5)C(O)C(C)O4)c(C)c(O)c3c(O)c2C(=O)[C@H]1OC1CC(OC2CC(OC3CC(C)(O)C(O)C(C)O3)C(O)C(C)O2)C(O)C(C)O1 (stereo not given in full)
active: NCI-H23 lung -42.6% | NCI-H226 lung -75.5% | HOP-62 NSCLC -15% | NCI-H460 lung -17.6% | HOP-92 NSCLC -82.6% | NCI-H522 lung -16% | A549/ATCC NSCLC -25.7% | 786-0 renal -89.8% | COLO 205 colon -20.7%
inactive: NCI-H322M lung 20.2%

Cc1cc(C(=O)NOCCO)c(Nc2ccc(I)cc2F)n(C)c1=O
active: HOP-92 NSCLC -21.5% | COLO 205 colon 4.04%
inactive: NCI-H23 lung 25.9% | NCI-H226 lung 71.2% | NCI-H322M lung 19.8% | HOP-62 NSCLC 38.9% | NCI-H460 lung 66.6% | NCI-H522 lung 55% | A549/ATCC NSCLC 32.8% | 786-0 renal 71.3%

CC#CC(=O)N1CCC[C@H]1c1nc(-c2ccc(C(=O)Nc3ccccn3)cc2)c2c(N)nccn12
inactive: NCI-H23 lung 96.4% | NCI-H226 lung 80.2% | NCI-H322M lung 76.6% | HOP-62 NSCLC 68.9% | NCI-H460 lung 90.4% | HOP-92 NSCLC 76.9% | NCI-H522 lung 37.1% | A549/ATCC NSCLC 48.6% | 786-0 renal 92.3% | COLO 205 colon 81.6%

COc1cnc2c(c1)C(=O)c1c-2n(CCCN2CCC(N)CC2)c(=O)c2cc([N+](=O)[O-])ccc12
inactive: NCI-H23 lung 38.4% | NCI-H226 lung 35.7% | NCI-H322M lung 52.8% | HOP-62 NSCLC 30.6% | NCI-H460 lung 11.2% | HOP-92 NSCLC 67.1% | NCI-H522 lung 42.2% | A549/ATCC NSCLC 23% | 786-0 renal 36.2% | COLO 205 colon 58.2%

COc1cc2c(c(OC)c1)C1c3ccccc3NC(=O)N1CC2 (stereo not given)
inactive: NCI-H23 lung 24% | NCI-H226 lung 51.5% | NCI-H322M lung 34.9% | HOP-62 NSCLC 51.6% | NCI-H460 lung 11.3% | HOP-92 NSCLC 28.7% | NCI-H522 lung 39.6% | A549/ATCC NSCLC 22.7% | 786-0 renal 41.4% | COLO 205 colon 16.1%

C#Cc1cccc(Nc2ncnc3cc4c(cc23)OCCOCCOCCO4)c1
inactive: NCI-H23 lung 80.5% | NCI-H226 lung 71.3% | HOP-62 NSCLC 56.1% | NCI-H460 lung 76.6% | HOP-92 NSCLC 49.4% | A549/ATCC NSCLC 42.7% | 786-0 renal 51.7% | COLO 205 colon 86.8%
active: NCI-H322M lung 1.86% | NCI-H522 lung 0.957%

COc1cc(F)c(F)c(Nc2ccc(I)cc2F)c1NS(=O)(=O)C1(C[C@H](O)CO)CC1
active: HOP-92 NSCLC -19.1% | COLO 205 colon -0.628%
inactive: NCI-H23 lung 13% | NCI-H226 lung 41.3% | NCI-H322M lung 14.2% | HOP-62 NSCLC 25.1% | NCI-H460 lung 27.8% | NCI-H522 lung 31.4% | A549/ATCC NSCLC 26.3% | 786-0 renal 54.5%

O=C(NOCCO)c1ccc2cncn2c1Nc1ccc(I)cc1F
active: HOP-92 NSCLC -19.6% | COLO 205 colon 6.84%
inactive: NCI-H23 lung 18.8% | NCI-H226 lung 56.7% | NCI-H322M lung 24.1% | HOP-62 NSCLC 35.7% | NCI-H460 lung 74.7% | NCI-H522 lung 60.4% | A549/ATCC NSCLC 25.4% | 786-0 renal 81.6%

COC1CCC(N2C(=O)CNc3ncc(-c4ccc(C(C)(C)O)nc4)nc32)CC1 (stereo not given)
active: NCI-H226 lung 8.08% | NCI-H322M lung -5.65% | HOP-62 NSCLC 5.54% | HOP-92 NSCLC -12% | NCI-H522 lung -10.3% | A549/ATCC NSCLC 2.75% | 786-0 renal 6.56% | COLO 205 colon -7.31%
inactive: NCI-H23 lung 15.8% | NCI-H460 lung 12.4%

CNC(=O)CN1CCC(Oc2cc3c(Nc4cccc(Cl)c4F)ncnc3cc2OC)CC1
active: NCI-H322M lung -5.06% | NCI-H522 lung 5.87%
inactive: NCI-H23 lung 79.7% | NCI-H226 lung 76.7% | HOP-62 NSCLC 38.3% | NCI-H460 lung 89.9% | HOP-92 NSCLC 25.1% | A549/ATCC NSCLC 28.3% | 786-0 renal 51.8% | COLO 205 colon 61.3%

Cc1cc2c(-c3nc4ccccn4c3NC3CCCCC3)c(O)c(O)cc2c(O)c1-c1c(C)cc2c(-c3nc4ccccn4c3NC3CCCCC3)c(O)c(O)cc2c1O
inactive: NCI-H23 lung 30.7% | NCI-H226 lung 53.6% | NCI-H322M lung 54.9% | HOP-62 NSCLC 26% | NCI-H460 lung 19.2% | NCI-H522 lung 15.1% | A549/ATCC NSCLC 22.8% | 786-0 renal 72.4% | COLO 205 colon 14.8%
active: HOP-92 NSCLC -3.03%

C[C@H](NC(=O)c1c(N)nn2cccnc12)c1cc2cccc(C#Cc3cnn(C)c3)c2c(=O)n1-c1ccccc1
inactive: NCI-H23 lung 40.9% | NCI-H226 lung 70.3% | NCI-H322M lung 53.6% | HOP-62 NSCLC 11.8% | NCI-H460 lung 30.4% | NCI-H522 lung 14.1% | A549/ATCC NSCLC 20.3% | 786-0 renal 19.1%
active: HOP-92 NSCLC 9.5% | COLO 205 colon -11.7%

COc1cccc(Nc2ncnn3ccc(CN4CC[C@@H](N)[C@H](O)C4)c23)c1
active: NCI-H226 lung 5.97% | NCI-H322M lung 0.241%
inactive: NCI-H23 lung 36.3% | HOP-62 NSCLC 18.7% | NCI-H460 lung 73.8% | HOP-92 NSCLC 26.3% | NCI-H522 lung 14.4% | A549/ATCC NSCLC 12.1% | 786-0 renal 13.1% | COLO 205 colon 34.6%

Cc1ccc(-c2nc3ccc(Cl)cn3c2NC2CCCCC2)o1
inactive: NCI-H23 lung 81.3% | NCI-H226 lung 84.5% | NCI-H322M lung 93.1% | HOP-62 NSCLC 87% | NCI-H460 lung 97.6% | HOP-92 NSCLC 73.1% | NCI-H522 lung 57.3% | A549/ATCC NSCLC 79.5% | 786-0 renal 87.8% | COLO 205 colon 79.6%

CCCCOc1nc2cc(Cl)ccc2cc1/C=C/c1cc(/C=C/c2cc3ccc(Cl)cc3nc2OCCCC)n(-c2ccccc2)n1
inactive: NCI-H23 lung 83.3% | NCI-H226 lung 75.1% | NCI-H322M lung 92.5% | HOP-62 NSCLC 32.3% | NCI-H460 lung 98.3% | HOP-92 NSCLC 76.8% | NCI-H522 lung 61% | A549/ATCC NSCLC 75.4% | 786-0 renal 64% | COLO 205 colon 88.3%

COc1ccc(CCCc2c3[n+](cc4c(OC)c(OC)ccc24)CCc2cc4c(cc2-3)OCO4)cc1
active: COLO 205 colon -11.2%
inactive: NCI-H23 lung 47.4% | NCI-H226 lung 88.4% | NCI-H322M lung 96.1% | HOP-62 NSCLC 78.6% | NCI-H460 lung 52.4% | HOP-92 NSCLC 77.8% | NCI-H522 lung 38.7% | A549/ATCC NSCLC 61.2% | 786-0 renal 92.2%

CCCS(=O)(=O)Nc1ccc(F)c(C(=O)c2c[nH]c3ncc(-c4ccc(Cl)cc4)cc23)c1F
active: COLO 205 colon -4.91%
inactive: NCI-H23 lung 56% | NCI-H226 lung 57.2% | NCI-H322M lung 27.8% | HOP-62 NSCLC 34.8% | NCI-H460 lung 17.3% | HOP-92 NSCLC 28% | NCI-H522 lung 28.9% | A549/ATCC NSCLC 25.6% | 786-0 renal 19%
